Screening results deposited in PubChem by National Center for Advancing Translational Sciences (NCATS).
ClpP mod: qHTS Assay for Activators of ClpP. purified B. subtilis ClpP, FRET peptide cleavage, 20 min. Potency, µM (highest dose often 57.5 µM). 1.9% of 340,000 active. AID 651965, 2013; active means well fitted falling curve with a large enough effect; inconclusive means small, poorly fitted or top-dose-only effect; inactive means no such curve, though single readings can be large or run the other way; further: the source files actives as falling curves though it sought activators and does not explain the sign; nearly all actives have a fitted effect of over 65% in size
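Purified B. subtilis ClpP, 10 microg/mL final in Tris/HCl pH8 with KCl, BSA, glycerol and Tween-20, cleaved an Abz/nitrotyrosine-quenched decapeptide. Fluorescence (ex 320, em 430) was read at 0 and 20 min at room temperature. Delta was normalized to 5.8 microM ADEP and DMSO/no-enzyme controls.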
D3 ag: qHTS of D3 Dopamine Receptor Agonist: qHTS. D(3) dopamine receptor (Homo sapiens), P35462. D3R DiscoveRx beta-arrestin cells, luminescence, 90 min. max activation, %. 0.58% of 410,000 active; in the data active means max activation above about 30%
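Agonist mode: compounds and dopamine controls were applied to plated cells for 90 min at 37 degrees C after an overnight attachment at 1500 cells/well. Luminescent read-out followed 30 - 60 minutes at room temperature with DiscoveRx detection reagent.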
IL-1B inflam inh: qHTS for Inhibitors of Inflammasome Signaling: IL-1-beta AlphaLISA Primary Screen. THP-1 LPS/ATP IL-1B secretion, AlphaLISA, 16 h; stronger effect = lower value. activity change, % at 57.5 µM. 4.7% of 360,000 active. AID 743279, 2014; in the data active means activity change below about -50%; inconclusive means mostly about -30% to -49%
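Secreted IL-1B measured by AlphaLISA bead assay after 16 h compound exposure of THP-1 cells; compounds (final up to 57.5 uM) added 1 h before LPS (250 ng/mL) and ATP (1.25 mM) stimulation; lower signal means less secretion.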
DRD3 antagonist: qHTS of D3 Dopamine Receptor Antagonist: qHTS; max response, negative = inhibition, %; 2.5% of 360,000 active; D(3) dopamine receptor (Homo sapiens), P35462; D3R cells, DiscoveRx beta-arrestin luminescence, antagonist mode; stronger effect = lower value; in the data active means max response below about -50%; inconclusive means no clear call, values can overlap the other calls
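Cells plated overnight at 1500 cells/well, then exposed to library compounds with dopamine controls for 90 minutes at 37 degrees C. DiscoveRx reagent added for 30–60 minutes at room temperature; luminescence read, quantitative HTS format.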
TDP1 cell noCPT: qHTS for Inhibitors of human tyrosyl-DNA phosphodiesterase 1 (TDP1): qHTS in cells in absence of CPT | DT40 Tdp1-/- hTDP1 cells, no CPT, ATP luminescence, 48 h | Potency, µM (highest dose often 46.2 µM), actives largely listed as inhibitors | 15% of 420,000 active | AID 686978, 2013; further: nearly all actives have a fitted effect of over 55% in size
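Camptothecin absent (DMSO only). Human TDP1-complemented DT40 knockout cells, 400 cells/well, 37 °C for minimum 48 hr; ATP measured via CellTiter-Glo, 30 min dark incubation, luminescence.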
DT40 TDP1 CPT: qHTS for Inhibitors of human tyrosyl-DNA phosphodiesterase 1 (TDP1): qHTS in cells in presence of CPT | chicken DT40 Tdp1-/-;hTDP1 cells + 20 nM CPT, ATP luminescence, 48 h | Potency, µM (titrated, usually from 46.2 µM), actives largely listed as inhibitors | 12% of 420,000 active; further: nearly all actives have a fitted effect of over 55% in size
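Chicken DT40 Tdp1-/- cells stably complemented with human TDP1 were seeded at 400 cells/well in medium containing 20 nM camptothecin, exposed to pin-transferred compounds, and grown at 37 °C for at least 48 hr. Viability was read as ATP luminescence.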
A number is an active result; 0 = inactive; ? = inconclusive; - = no result shown; [ ] = dose if it differs, or a comment. Rows were chosen to be rich in hits. Some 21% of all compounds tested hit in one or more screens of this group. Unless noted, the call rests on the fitted dose curve; in most records, active means well fitted inhibition curve with a large enough effect; inconclusive means small, poorly fitted or top-dose-only effect; inactive means flat fitted curve, though single readings scatter.

SMILES	ClpP mod	D3 ag	IL-1B inflam inh	DRD3 antagonist	TDP1 cell noCPT	DT40 TDP1 CPT
COc1ccc(NC(=O)c2c(Nc3ccccc3)sc(C(=O)c3ccc(F)cc3)c2N)cc1	0	0	0	0	2.1µM	2.3µM
Cn1c(=O)n(CCCOc2ccc(Br)cc2)c2ccccc21	0	0	0	0	?	0
CCCn1c(=N)n(CC(O)COc2cccc(C)c2)c2ccccc21 (stereo not drawn)	0	0	?	0	15µM	16µM
Cc1ccc(S(=O)(=O)N(C)C)cc1NC(=S)NC1CCCC(C)C1C (stereo not drawn)	0	0	0	0	?	21µM
COc1ccc(-c2cc3nc(-c4ccccc4)cc(N4CCN(C(=O)c5ccsc5)CC4)n3n2)cc1	0	0	0	0	5.2µM	7.3µM
Cc1ccc(S(=O)(=O)N2CCN(C(=O)c3cc(-c4cccs4)nn3-c3ccccc3)CC2)cc1	?	0	0	0	18µM	13µM
Cc1ccc(Nc2c(C(C)C)c(C)c(C#N)c3nc4ccccc4n23)cc1	0	0	-	-	15µM	18µM
COc1ccc(N2CCN(Cc3csc(C)c3-c3ccc(C)cc3)CC2)cc1	0	0	0	0	?	?
COc1ccccc1NS(=O)(=O)c1ccc2nc(CCl)[nH]c2c1	-	0	0	0	?	?
C=CCc1cc(OC)ccc1OCCOCCC(C(=O)OCC)C(=O)OCC	0	0	0	0	0	0
CCOc1cc(C=O)ccc1OCC(=O)NC(C)(C)C	0	0	0	0	0	0
C/C(=N\NC(=O)c1ccc2c(c1)OCO2)c1ccc(C(=O)O)s1	-	0	0	0	0	0
COc1ccc([N+](=O)[O-])cc1/C=N/NC(=O)CNC(=O)C(c1ccccc1)c1ccccc1	0	0	0	0	?	?
COC(=O)c1ccccc1NC(=O)CSc1ncn[nH]1	-	0	0	0	0	0
CN(Cc1ccccc1)C(=O)CCC1CCN(S(C)(=O)=O)CC1	-	0	0	0	0	0
Cc1ccccc1/C=C\c1nc2ccccc2c(=O)[nH]1	-	0	0	0	16µM	26µM
COc1ccc(CN(Cc2ccco2)C(=O)c2ccccc2F)cc1	0	0	-	-	16.4µM	16.4µM
COc1cc(OC)cc(C(=O)Nc2cc(-c3nc4cccnc4s3)ccc2C)c1	0	0	-	-	10µM	?
C#CCOCCOCCOCCNc1nc(N2CCN(C(=O)CCCCCCCCCCNC(=O)[C@@H](CCSC)n3cc(CCO)nn3)CC2)nc(N2CCN(C(=O)CCCCCCCCCCNC(=O)[C@H](CO)n3cc(CCCCCN)nn3)CC2)n1	0	0	-82	0	?	?
CN(C)S(=O)(=O)n1cc(/C=C(\NC(=O)c2ccccc2F)C(=O)NCCN2CCOCC2)c2ccccc21	0	0	0	0	12µM	?
CC(=O)Nc1nc2ccccc2n1Cc1ccccc1Cl	?	0	-56	0	8.2µM	21µM
O=C(OCC1CCNCC1)c1ccc(F)cc1	0	0	0	-54.7	0	0
COc1cc(SSc2cc(OC)cc([N+](=O)[O-])c2N)c(N)c([N+](=O)[O-])c1	0	0	-76.6	-77.0	4.11µM	4.61µM
CSC[C@H]1CN(CCc2ccccc2)C(=O)[C@@H]1CC(=O)Nc1ccc(Br)cc1	0	0	0	0	?	?
COc1cc(C(=O)OCC(=O)NCc2ccc(F)cc2)ccc1OCC(C)C	0	0	0	0	16µM	?
SMILES	ClpP mod	D3 ag	IL-1B inflam inh	DRD3 antagonist	TDP1 cell noCPT	DT40 TDP1 CPT
O=[N+]([O-])c1ccc(S(=O)(=O)N2CCN(C3CCN(Cc4ccccc4)CC3)CC2)cc1	-	0	0	?	?	0
Cc1n[nH]c(C)c1NC(=O)CSc1nnnn1-c1cccc(F)c1	0	0	0	0	0	0
O=C(c1cccc(S(=O)(=O)N2CCN(c3ccccc3)CC2)c1)N1CCCCCCC1	0	0	0	0	13µM	?
COc1ccccc1C(=O)Nc1nc2cc3c(cc2s1)OCCO3	0	0	0	0	5.8µM	5.8µM
CCn1c(=N)c(C(=O)NCc2ccccc2)cc2c(=O)n3cccc(C)c3nc21	0	0	-	-	0	0
C[C@@]12C(=O)OC(=O)[C@@]1(C)[C@@H]1CC[C@@H]2O1	-	-	-	-	30µM	30µM
O=C(NNC(=S)Nc1ccc(Cl)cc1Cl)c1ccncc1	0	0	0	0	16µM	0
Cc1nc(NC(=O)c2ccccc2)sc1C1(C)CC(c2c(Cl)cccc2Cl)=NO1 (stereo not drawn)	?	0	0	0	?	23.1µM
Cc1nc(NC(C)C)c2oc3ccccc3c2n1	0	0	?	0	13µM	?
O=C(COC(=O)/C=C/c1cccs1)NC(c1ccccc1)c1ccccc1	0	0	0	0	?	?
Oc1c(C=C2N=c3ccccc3=N2)sc(=S)n1-c1ccc2ccccc2c1	0	0	0	0	0	20.6µM
Nc1ccc(Oc2ccc3nc(-c4ccccc4)c(-c4ccc([N+](=O)[O-])cc4)nc3c2)cc1	0	0	0	0	?	16.4µM
O=C(CSc1nc(=O)[nH]c2c1CCCC2)Nc1ccc(Cl)c(Cl)c1	0	0	-	-	?	?
COc1cc2nc(CN(C)Cc3ccc(Cl)cc3)[nH]c(=O)c2cc1OC	-	0	0	0	26µM	?
CCCn1c(C2CC(=O)N(c3cc(OC)ccc3OC)C2)nc2ccccc21 (stereo not drawn)	0	0	0	0	?	21µM
CC(CNC(=O)c1cc(-c2ccccc2)n[nH]1)c1ccccc1 (stereo not drawn)	0	0	-	-	?	?
CCCCCCC[n+]1ccc(/C=C/c2c(C)[nH]c3ccccc23)cc1	0	-	-	-	0.32µM	0.32µM
NC(=O)C1CCCN(C(=O)c2ccc(Cl)c(S(=O)(=O)N3CCc4ccccc43)c2)C1 (stereo not drawn)	0	0	0	0	?	?
Cn1c(CN2CCCC2)nc2cc(NC(=O)COc3ccc(Cl)cc3)ccc21	0	0	-68	-69	?	?
CCN(CCCNC(=O)Cn1ncc2c([nH]c3ccc(C)cc32)c1=O)c1cccc(C)c1	0	0	0	0	0	0
COC(=O)Cn1cnc2c(oc3ccccc32)c1=O	0	0	0	0	0	0
COCCn1ccc2c(OCC(=O)NCCc3ccccc3)cccc2c1=O	-	0	0	0	?	0
O=C(N/N=C\c1ccc(Cl)cc1)C1=NOC2COC3(CCN(c4ccc([N+](=O)[O-])cc4)CC3)OCC12 (stereo not drawn)	0	0	0	0	6.5µM	10µM
Cc1ccc(C(=O)c2cc(C)sc2NC(=O)CN2CCN(C(=O)c3ccco3)CC2)cc1	0	0	-69	0	18µM	?
